Our source for the potency estimated from few doses values is PMC11062922 (Nature Chemical Biology, 2023).

Read-outs that look alike come from different tables or passages of the source.

Design in all cases: species or system human, MV4-11 + K-562 + COLO205 + SK-N-BE2 + OVCAR-8
One test relates to ADRBK1. Conditions: read-out: apparent Kd, n = 1.
The test system of the next test is AKT1. Conditions: read-out: apparent Kd, n = 1.
A further test relates to AKT2. Conditions: read-out: apparent Kd, n = 1.
Another test concerns CSNK1A1. Conditions: read-out: apparent Kd, n = 1.
For a further test, the system named is MAP2K2. Conditions: read-out: apparent Kd, n = 1.
For another test, the system named is MAP3K4. Conditions: read-out: apparent Kd; compound concentrations:100 nM and 1000 nM (sheet 'Samples'); n = 1.
Another test deals with MAPK14. Conditions: read-out: apparent Kd; compound concentrations: 100 nM and 1000 nM (sheet 'Samples'), CATDS: 0.122142095126863; n = 1.
Another test relates to NCL. Conditions: read-out: apparent Kd; compound concentrations:100 nM and 1000 nM (sheet 'Samples'); n = 1.
The subject of a further test is OPA1. Conditions: read-out: apparent Kd; compound concentrations:100 nM and 1000 nM (sheet 'Samples'); n = 1.
The subject of a further test is PIM2. The conditions noted are these: read-out: apparent Kd; compound concentrations:100 nM and 1000 nM (sheet 'Samples'); n = 1.
A further test deals with PIP4K2C. Conditions: read-out: apparent Kd; compound concentrations:100 nM and 1000 nM (sheet 'Samples'); n = 1.
The next test has as its system PRKAG2. The conditions noted are these: read-out: apparent Kd; compound concentrations:100 nM and 1000 nM (sheet 'Samples'); n = 1.
Another test relates to PYGL. Conditions: read-out: apparent Kd, n = 1.
A further test has as its system STK16. Conditions: read-out: apparent Kd; compound concentrations:100 nM and 1000 nM (sheet 'Samples'); n = 1.
The subject of a further test is STK26. The conditions noted are these: read-out: apparent Kd, n = 1.
For another test, the system named is CAMK4. Conditions: read-out: apparent Kd; compound concentrations: 100 nM and 1000 nM (sheet 'Samples'), CATDS: 3.6966464107036197E-2; n = 1.
A further test deals with EPHA7. The conditions noted are these: read-out: apparent Kd; compound concentrations: 100 nM and 1000 nM (sheet 'Samples'), CATDS: 3.8645316072732999E-2; n = 1.
The subject of a further test is ILK. The conditions noted are these: read-out: apparent Kd; compound concentrations: 100 nM and 1000 nM (sheet 'Samples'), CATDS: 0.14244785973502599; n = 1.
The subject of a further test is MAP2K1. The conditions noted are these: read-out: apparent Kd; compound concentrations: 100 nM and 1000 nM (sheet 'Samples'), CATDS: 0.14670729977766001; n = 1.
In a further test the test system is MAP2K4. Conditions: read-out: apparent Kd; compound concentrations: 100 nM and 1000 nM (sheet 'Samples'), CATDS: 0.186744219541462; n = 1.
A further test has as its system MCM5. Conditions: read-out: apparent Kd; compound concentrations: 100 nM and 1000 nM (sheet 'Samples'), CATDS: 3.88707631057994E-2; n = 1.
The test system of the next test is MYLK3. The conditions noted are these: read-out: apparent Kd; compound concentrations: 100 nM and 1000 nM (sheet 'Samples'), CATDS: 3.9755051907905598E-2; n = 1.
Another test concerns NNT. Conditions: read-out: apparent Kd; compound concentrations: 100 nM and 1000 nM (sheet 'Samples'), CATDS: 5.0059398656859502E-2; n = 1.
In the next test the test system is NQO1. The conditions noted are these: read-out: apparent Kd; compound concentrations: 100 nM and 1000 nM (sheet 'Samples'), CATDS: 4.7880082762824801E-2; n = 1.
The subject of another test is PRKCI. Conditions: read-out: apparent Kd; compound concentrations: 100 nM and 1000 nM (sheet 'Samples'), CATDS: 3.7397105483333901E-2; n = 1.
The test system of the next test is RIOK2. Conditions: read-out: apparent Kd; compound concentrations: 100 nM and 1000 nM (sheet 'Samples'), CATDS: 4.6117723123063198E-2; n = 1.
The subject of another test is STK11. The conditions noted are these: read-out: apparent Kd; compound concentrations: 100 nM and 1000 nM (sheet 'Samples'), CATDS: 4.1841672980442002E-2; n = 1.
Another test has as its system TP53RK. Conditions: read-out: apparent Kd; compound concentrations: 100 nM and 1000 nM (sheet 'Samples'), CATDS: 4.1477973818590801E-2; n = 1.
A further test deals with VDAC3. The conditions noted are these: read-out: apparent Kd; compound concentrations: 100 nM and 1000 nM (sheet 'Samples'), CATDS: 3.7908226064931903E-2; n = 1.
For a further test, the system named is CDK6. Conditions: read-out: apparent Kd; compound concentrations: 100 nM and 1000 nM (sheet 'Samples'), CATDS: 0.30417888081932698; n = 1.
The next test deals with CLK3. Conditions: read-out: apparent Kd; compound concentrations: 100 nM and 1000 nM (sheet 'Samples'), CATDS: 0.34896481785662797; n = 1.
The mark [1] stands for this setting: compound concentrations:100 nM and 1000 nM (sheet 'Samples').

Take `Cc1ccc(NC(=O)CC2CC2)cc1-c1ccc(C(=O)NCC2CC2)cc1` [GW796920X]: the potency estimated from few doses in the test on ADRBK1 (setting [1]) is 1.86 µM; in the test with AKT1 (setting [1]), 1.77 µM; in the test on AKT2 (setting [1]) it was 1.68 µM; in the test on CSNK1A1 (setting [1]) it was 2.22 µM; in the test with MAP2K2 (setting [1]), 2.22 µM; with MAP3K4 it was 1.8 µM. Moreover, the potency estimated from few doses was 0.629 µM in the test on MAPK14; 2.3 µM in the test with NCL; 1.7 µM in the test with OPA1; 1.74 µM in the test with PIM2; 1.65 µM with PIP4K2C; 1.31 µM in the test with PRKAG2. Moreover, the potency estimated from few doses was 2.13 µM in the test on PYGL (setting [1]), 2.17 µM in the test on STK16 and 1.45 µM in the test on STK26 (setting [1]).
Regarding `COc1cc2ncn(-c3cc(OCc4ccccc4C(F)(F)F)c(C(C)=O)s3)c2cc1OC` [GSK1030059A], the potency estimated from few doses in the test on ADRBK1 (compound concentrations: 100 nM and 1000 nM (sheet 'Samples'), CATDS: 0.14381840818805) was 0.132 µM; with AKT1 (compound concentrations: 100 nM and 1000 nM (sheet 'Samples'), CATDS: 4.3697981842120898E-2), 1.3 µM; in the test with AKT2 (compound concentrations: 100 nM and 1000 nM (sheet 'Samples'), CATDS: 4.5438239597783502E-2), 1.18 µM; in the test with CAMK4, 2.08 µM; in the test with CSNK1A1 (compound concentrations: 100 nM and 1000 nM (sheet 'Samples'), CATDS: 3.77728763052241E-2) it was 1.95 µM; in the test with EPHA7 it was 1.82 µM. Besides, the potency estimated from few doses was 0.134 µM in the test with ILK; 0.128 µM in the test on MAP2K1; 1.19 µM in the test on MAP2K2 (compound concentrations: 100 nM and 1000 nM (sheet 'Samples'), CATDS: 4.5160118472274198E-2); 0.0895 µM in the test on MAP2K4; 1.79 µM in the test on MCM5; 1.67 µM with MYLK3. The potency estimated from few doses is 0.933 µM in the test with NNT; 1.04 µM with NQO1; 2.01 µM in the test with PRKCI; 2 µM in the test on PYGL (compound concentrations: 100 nM and 1000 nM (sheet 'Samples'), CATDS: 3.7417156320033999E-2); 1.13 µM in the test with RIOK2; 1.45 µM with STK11. The potency estimated from few doses in the test with STK26 (compound concentrations: 100 nM and 1000 nM (sheet 'Samples'), CATDS: 3.6848584126752397E-2) is 2.1 µM; in the test on TP53RK it was 1.49 µM; in the test with VDAC3, 1.93 µM.
For the compound `COc1ccc(CNC(=O)NC2CCN(c3ccnc(Nc4ccc(OC)cc4)n3)C2)cc1` (stereo not drawn) [GSK1379727A], the potency estimated from few doses in the test on ADRBK1 (compound concentrations: 100 nM and 1000 nM (sheet 'Samples'), CATDS: 0.35126637263884503) is 1.27 µM; in the test on CDK6, 1.7 µM; in the test with CLK3, 1.28 µM.
